# Measured values reported in PubChem BioAssay (NCI).
# Compounds without any hit were thinned out: in the full panel of roughly 83,000, 20% have a hit.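 48-hour exposure, single concentration, 96-well plates; percent growth endpoint where 0 means no net growth. Active: below 10.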 Values without a mark were called inactive. Activity calls are given as the source filed them.
# Key:
# Assay in all cases: NCI-60 one-dose screen, 48 h (100 = growth as untreated, 0 = no growth, -100 = all killed)
# Conditions in all cases: 10 µM unless noted
# NCI-H23 lung = system: NCI-H23 lung
# NCI-H226 lung = system: NCI-H226 lung
# NCI-H322M lung = system: NCI-H322M lung
# NCI-H460 lung = system: NCI-H460 lung
# HOP-92 NSCLC = system: HOP-92 NSCLC
# NCI-H522 lung = system: NCI-H522 lung
# A549/ATCC NSCLC = system: A549/ATCC NSCLC
# 786-0 renal = system: 786-0 renal
# COLO 205 colon = system: COLO 205 colon
# HOP-62 NSCLC = system: HOP-62 NSCLC
SMILES,growth (NCI-H23 lung),growth (NCI-H226 lung),growth (NCI-H322M lung),growth (NCI-H460 lung),growth (HOP-92 NSCLC),growth (NCI-H522 lung),growth (A549/ATCC NSCLC),growth (786-0 renal),growth (COLO 205 colon),growth (HOP-62 NSCLC)
COc1ccc(/C=C/c2c(C(=O)/C=C/c3ccccc3)c(C)nc3ccccc23)cc1,20%,45.5%,28.4%,-48.1% (active),66.2%,-24.5% (active),20.2%,13.5%,3.63% (active),
CC1(C)OB(O)c2cc(-c3nc4ccc5[nH]ncc5c4c4c3CCCC4)ccc21,62.8%,55%,57%,34.1%,73.9%,77.9%,56.4%,66.1%,80.9%,
CCN(CC)CCCN1C(=O)c2c(c(C)c3c(oc4ccc(O)cc43)c2C)C1=O,92.7%,-44.7% (active),81.3%,-25.9% (active),69.3%,80%,-76.8% (active),-72.6% (active),64%,
CC(=C(c1ccc(OCCN2CCCCC2)cc1)c1ccc(OCCN2CCCCC2)cc1)c1ccc(Cl)cc1,-82.4% (active),-73.4% (active),-97.2% (active),-82.4% (active),-82.9% (active),-76.9% (active),-81.7% (active),-90.9% (active),-68.2% (active),
N#CSc1c[nH]c2cccc(/C=C/C(=O)/C=C(O)/C=C/c3cccc4[nH]cc(SC#N)c34)c12,-36.8% (active),-73.1% (active),-47.5% (active),-22.9% (active),,-68.2% (active),-69.7% (active),-60.3% (active),-77.7% (active),-32.6% (active)
O=C(Nc1cnc(Nc2ccc(N3CCOCC3)nc2)nc1Oc1ccc(C(F)(F)F)cc1)c1ccncc1,70%,92.8%,87.3%,74.3%,94.1%,82.8%,80.5%,96.8%,99.8%,
C/C=C(\C)C(=O)N[C@H]1C(O)C[C@]2(C)C3CC[C@@]4(C)C(CC[C@@H]4C(C)N(C)C)C3CCC2C1O (stereo partly drawn),68.7%,115%,65.2%,30.7%,,90.6%,81.6%,68.4%,29.4%,86.8%
Nc1nc2c(c3ncccc13)C(c1cccc(Cl)c1)Cc1ncccc1-2 (stereo not drawn),39.7%,75.8%,49.7%,6.87% (active),38.6%,-14.5% (active),18.6%,22.6%,-21.5% (active),
COc1ccc(C2CC(c3cc(OC)c(OC)c(OC)c3)=NO2)cc1OCCCCOc1cc2c(cc1OC)C(=O)N1CCC[C@H]1C=N2 (stereo partly drawn),-16% (active),-0.71% (active),17.4%,-14.8% (active),,-32.5% (active),20%,-35.3% (active),-32.9% (active),22.8%
CN1CCN(CCCOc2cccc3nc(Nc4ccc(F)c(F)c4)ccc23)CC1,36%,56.2%,-13.6% (active),-26% (active),,-58.6% (active),3.54% (active),-12.3% (active),-82.1% (active),5.44% (active)
Cc1cccc(Oc2ccc(Nc3ncnc4ccc(NC(=O)CN5CCN(C)CC5)cc34)cc2Cl)c1,69.6%,,15.1%,2.18% (active),43.1%,0.619% (active),28.4%,-40.7% (active),-43.4% (active),60%
Fc1cccc(-c2ccc3c(c2)C2(CCNCC2)CN3)c1,92.1%,,101%,106%,91.3%,90.4%,99.9%,98.5%,107%,105%
